Data taken from article PMC3795721, “Screening for Protein-DNA Interactions by Automatable DNA-Protein Interaction ELISA”.

The sequences below were run against AT4G31550 (Arabidopsis thaliana, UniProt Q9SV15 228-325) (assay: DPI-ELISA; DPI-ELISA, streptavidin 384-well plate, 1-2 pmol biotinylated dsDNA per well, crude native E. coli extract, anti-His detection; buffer as in Brand et al. [46],; high values mean tight binding). Conditions: tags: C-terminal His (pET-DEST42); label: 5' biotin on forward strand; dsDNA, one strand shown.
Chain of AT4G31550 (Q9SV15 228-325): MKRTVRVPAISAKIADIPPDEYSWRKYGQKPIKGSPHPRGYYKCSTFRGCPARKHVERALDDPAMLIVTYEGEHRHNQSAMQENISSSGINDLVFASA
In the case of AAAAAACTAGGTATCGGTAGGCGCCGAAAA, the binding signal is reported as 0.6 ± 0.0849 absorbance. In the case of AAAAAATTCAAAATGATCACTACGGGAAAA, the binding signal is reported as 0.545 ± 0.0778 absorbance. AAAAAAATCCCACTTCATTCTAAAAA showed a binding signal of 0.6 ± 0.0707 absorbance. Work on AAAAAAGTCCGCCCTTAATTCATATTAAAA yielded a binding signal of 1.37 ± 0.269 absorbance. AAAAAATTTTGTTTTTGCTTTTCCTTAAAA was tested, and the binding signal was 0.38 ± 0.0566 absorbance. AAAAAAAAATGCTAGCGCGTACGTAAAAAA was tested, and the binding signal was 0.69 ± 0.17 absorbance. For AAAAAACTCGTACATCTATCGCTACGAAAA, the binding signal was 0.54 ± 0.0849 absorbance. Sequence AAAAAAAACGTCTGGCGGGGTTGAGAAAAA has a binding signal of 0.65 ± 0.113 absorbance. Work on AAAAAAAAGGACATTTTTTCTTTTTGAAAA yielded a binding signal of 0.515 ± 0.0636 absorbance. With AAAAAACCGTATGTATATCTATATGTAAAA the binding signal was 0.42 ± 0.113 absorbance. Work on AAAAAATGCAGACCTTCAGCTGGGTAAAAA yielded a binding signal of 0.58 ± 0.0141 absorbance. Work on AAAAAATTCTTTTTTCTTCAAGGTCTAAAA yielded a binding signal of 0.565 ± 0.0212 absorbance. Work on AAAAAAGGCTTCCACTTTGAGTTTGCAAAA yielded a binding signal of 0.57 ± 0.099 absorbance. AAAAAATGGCTCGGGTTCCAAGGTTGAAAA showed a binding signal of 0.645 ± 0.0919 absorbance. For AAAAAATCGGGCCCCGTTAGCACTCTAAAA, the binding signal was 0.665 ± 0.12 absorbance. AAAAAAAGTTGTACTTATTATACTTTAAAA was tested, and the binding signal was 0.53 ± 0.113 absorbance. Sequence AAAAAATATCGGGCACGGTCTTGTCTAAAA has a binding signal of 0.585 ± 0.0495 absorbance. AAAAAAAGTTCCAGGTCCGATGCTCAAAAA gave a binding signal of 0.805 ± 0.318 absorbance. Work on AAAAAAATTGTATCATACTTCAGTTGAAAA yielded a binding signal of 0.61 ± 0.0707 absorbance. Sequence AAAAAAAACTGTCGCCCCCGGCTGGCAAAA has a binding signal of 0.545 ± 0.12 absorbance. AAAAAACAGTTCGATGTCACCCCCGCAAAA was tested, and the binding signal was 0.565 ± 0.106 absorbance. Sequence AAAAAAAGTCTGCGGCTGCAGGGCGGAAAA has a binding signal of 1.91 ± 0.368 absorbance. Work on AAAAAATGGTTTCAATTTTCCGTCCGAAAA yielded a binding signal of 0.405 ± 0.0778 absorbance. Sequence AAAAAACTCTTAAGGAAAGTTCCGACAAAA has a binding signal of 0.645 ± 0.12 absorbance. AAAAAATCAACCATTATGGTATTACTAAAA gave a binding signal of 0.79 ± 0.212 absorbance. For AAAAAAACGATACGGTATCTAGAAAA, the binding signal was 0.525 ± 0.0495 absorbance. For AAAAAATGCCATTGTACCTGTGTTCGAAAA, the binding signal was 0.395 ± 0.0354 absorbance. For AAAAAATGATGTTGGCGCATTTAAACAAAA, the binding signal was 0.53 ± 0.127 absorbance. Work on AAAAAAAGGGTCCGGTGCATACATGTAAAA yielded a binding signal of 0.57 ± 0.156 absorbance. In the case of AAAAAAGATTGACTCGTCTTACTCGAAAAA, the binding signal is reported as 3.08 ± 0.742 absorbance. AAAAAAACCCGTGCCTGCCTATTGCAAAAA gave a binding signal of 0.395 ± 0.0495 absorbance. AAAAAAGAGAATTGTCAGTGCCCAACAAAA gave a binding signal of 0.705 ± 0.106 absorbance. AAAAAATTCTTAGTTAGATTCACCTCAAAA was tested, and the binding signal was 0.575 ± 0.134 absorbance. With AAAAAAGTCTAAGGACTTATAGCTGTAAAA the binding signal was 1.65 ± 0.608 absorbance. Work on AAAAAAGCTAGTCGATTCGGCTTAGAAAAA yielded a binding signal of 0.68 ± 0.17 absorbance. AAAAAAGGGTTTGTCGGGAATTGCCGAAAA showed a binding signal of 0.58 ± 0.0849 absorbance. AAAAAAACTTTCTATTCTGGATAAGTAAAA was tested, and the binding signal was 0.625 ± 0.134 absorbance.
